Mtb FBA inh – Mtb fructose-bisphosphate aldolase inhibition; inhibition, % at 1 µM; purified M. tuberculosis FBA, fluorescence read-out; AID 588726; actives 2.3% (n = 360,000); in the data active = inhibition above about 27%;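 also: 0% = vehicle and 100% = reference inhibitor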
Target sequence (P9WQA3 whole entry, looked up): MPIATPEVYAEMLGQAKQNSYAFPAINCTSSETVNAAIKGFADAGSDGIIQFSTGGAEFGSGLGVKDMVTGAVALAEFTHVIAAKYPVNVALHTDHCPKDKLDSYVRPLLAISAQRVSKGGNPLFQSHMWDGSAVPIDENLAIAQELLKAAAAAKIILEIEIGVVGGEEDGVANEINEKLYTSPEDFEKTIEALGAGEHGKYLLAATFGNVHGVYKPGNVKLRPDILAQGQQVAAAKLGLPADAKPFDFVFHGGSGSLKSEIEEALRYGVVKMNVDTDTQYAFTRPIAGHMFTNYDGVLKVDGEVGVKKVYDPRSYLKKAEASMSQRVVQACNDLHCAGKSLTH
TcdB inh – TcdB glycohydrolase inhibition; P18177; TcdB glycohydrolase enzymatic assay, plate reader; inhibition, % at 9.99 µM; actives 0.24% (n = 350,000); AID 652162; in the data active = inhibition above about 10%
GDH-TPI inh – counter-screen for M. tuberculosis FBA inhibitors: GDH-TPI coupled enzymes | actives 1.2% (n = 360,000) | inhibition, % at 4.8 µM | GDH-TPI coupled enzyme counterscreen, NADH absorbance; in the data active = inhibition above about 30%;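 also: 0% = DMSO wells and 100% = wells lacking the enzyme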
PrPC surface inh – cell surface PrPC inhibition, primary TR-FRET screen. P04156. TR-FRET read-out. inhibition, % at 13.8 µM. actives 0.43% (n = 370,000). AID 720596; in the data active = inhibition above about 24%; also: 0% = median of the test wells and 100% = reference compound wells
Y pestis TopoI – blocks Yersinia pestis topoisomerase I activity | Y. pestis Topo-I cleavage product accumulation, plate reader | activity, % at 10 µM | actives 0.064% (n = 360,000) | AID 504884; in the data active = activity above about 50%, passing the limit was not always enough
* hit, by the source's call; / = not tested or not shown; + = active, no number. Only some compounds are listed: those with a hit (about 3.2% of all), similar ones and a draw of the others.

SMILES	Mtb FBA inh	TcdB inh	GDH-TPI inh	PrPC surface inh	Y pestis TopoI
CC(C)(C)C(=O)CSc1ncccn1	2	0	5	7	8
COc1ccccc1/C=C/c1nc(C#N)c(N(C)C)o1	+	0	9	-10	0
CCCC(=O)Nc1ccc2c(c1)OC[C@H](C)N(CC1CCCC1)C[C@@H](C)[C@H](OC)CN(C)C2=O	/	0	/	/	/
C/C(=N\NC(=O)CC#N)c1cc2ccc(O)cc2oc1=O	+	-8	17	-5	5
O=C(NCc1cccs1)c1cc2ccccc2o1	-3	/	-6	-4	0
COc1ccc(/C=C(\NC(=O)c2cccs2)C(=O)NN)cc1OC	0	-4	38*	-3	-7
COc1ccc(NC(=O)N(C)C[C@@H]2OCCCC[C@@H](C)Oc3ccc(NC(=O)Nc4ccc5c(c4)OCO5)cc3C(=O)N([C@@H](C)CO)C[C@H]2C)cc1	/	-3	/	/	/
Cc1ccc(S(=O)(=O)N2CC(CBr)=CCC2c2ccccc2)cc1 (stereo unspecified)	/	16*	/	7	/
C[C@@H]1CN([C@@H](C)CO)C(=O)c2cc(NC(=O)Nc3ccc(C(F)(F)F)cc3)ccc2O[C@@H](C)CCCCO[C@@H]1CN(C)Cc1ccccc1	/	0	/	/	/
Cc1ccc2cc(C#N)c(NCc3ccco3)nc2c1	116*	/	5	-4	6
CCCN1CCN(CCCNC(=O)c2cc3c(s2)-c2ccccc2OC3)CC1	+	4	30	-7	-5
CS(=O)(=O)C1=NN2C(=N)/C(=C\c3ccc(OC(=O)c4ccco4)cc3)C(=O)N=C2S1	5	0	16	-6	-3
CN(C)CCCNC(=O)C[C@@H]1C=C[C@H](NS(=O)(=O)c2ccc(F)cc2)[C@H](CO)O1	/	0	/	/	/
CCOC(=O)c1cc2ccc3ccccc3c2oc1=O	+	-3	8	6	-18
C/C(=N\Nc1ccc(Cl)c(C(=O)O)c1)c1ccc(N2CCOCC2)cc1	-3	1	31*	-6	2
C[C@@H]1CCCCO[C@H](CN(C)C(=O)NC2CCCCC2)[C@H](C)CN([C@H](C)CO)C(=O)c2cc(NS(=O)(=O)c3cn(C)cn3)ccc2O1	/	1	/	/	/
Cc1c(OCC(=O)NCC2CCC(C(=O)O)CC2)ccc2c3c(c(=O)oc12)CCC3 (stereo unspecified)	14	-1	19	-7	-6
CCOc1cc(/C=N/NC(=O)c2cc3c(ccc4ccccc43)o2)ccc1O	9	1	44*	-3	-5
CSc1ccc(/C=N/Nc2nc(C)cc(=O)[nH]2)cc1	6	1	20	-7	-13
C[C@@H](NC(=O)C[C@H]1C=C[C@H](NC(=O)Cc2ccccn2)[C@@H](CO)O1)c1ccccc1	/	0	/	/	/
O=C(c1cc(N2CCOCC2)c(F)cc1[N+](=O)[O-])N1CCOCC1	51*	0	15	-19	-4
O=C(O)c1ccc(N=Nc2c(O)[nH]c3ccccc23)cc1	-5	2	35*	-11	-9
Cc1noc(C)c1NC(=O)N(C)C[C@@H]1OCCCC[C@@H](C)Oc2ccc(NC(=O)Nc3ccc(F)cc3)cc2C(=O)N([C@H](C)CO)C[C@H]1C	/	0	/	/	/
CC(C)NC(=O)N(C)C[C@@H]1Oc2ncc(C#CCc3ccccc3)cc2C(=O)N([C@H](C)CO)C[C@H]1C	/	-1	/	/	/
O=C(NCC[C@@H]1CC[C@@H](NS(=O)(=O)c2ccc(Oc3ccccc3)cc2)[C@H](CO)O1)C1CC1	/	0	/	/	/
SMILES	Mtb FBA inh	TcdB inh	GDH-TPI inh	PrPC surface inh	Y pestis TopoI
C[C@H](CO)N1C[C@H](C)[C@H](CN(C)Cc2ccc(Cl)c(Cl)c2)OCc2cn(nn2)CCCC1=O	/	-19	/	/	/
C[C@@H]1CN([C@@H](C)CO)C(=O)c2cc(C#Cc3ccccc3F)cnc2O[C@H]1CN(C)C(=O)C1CCC1	/	-2	/	/	/
C[C@@H]1CN([C@@H](C)CO)S(=O)(=O)c2ccc(/C=C/c3ccccc3)cc2O[C@H]1CN(C)Cc1cncnc1	/	-1	/	/	/
O=C(Nc1cccc(C(=O)O)c1)Nc1cccc2ccccc12	5	-1	4	4	-2
COc1ccc2c(ccc[n+]2CC(=O)c2ccc(C)cc2)c1	31*	1	3	-32	5
CC(=O)C1=CCC(c2ccc(C)cc2)N(S(=O)(=O)c2ccc(C)cc2)C1 (stereo unspecified)	1	12*	/	-1	/
C[C@H](CO)N1C[C@H](C)[C@H](CN(C)C(=O)Nc2ccccc2)Oc2ccc(NC(=O)Nc3ccc(C(F)(F)F)cc3)cc2C1=O	/	0	/	/	/
COC(=O)c1cnc2ccccc2n1	-1	/	3	2	-7
O=C(N/N=C/c1ccccn1)c1[nH]c2ccc([N+](=O)[O-])cc2c1-c1ccccc1	-2	2	41*	3	-6
CN(C)c1oc(-c2ccccc2Cl)nc1C#N	20	0	10	-2	-2
Cc1cccc(C)c1-n1c(C)cc(/C=C2\NC(=O)NC2=O)c1C	4	/	33*	-3	4
Cc1cccc(NC(=O)CC(=O)Nc2cccc(C)c2)c1	3	0	-1	5	-6
CCCCC(=O)N(C)c1c(C)nc2ccc(C(=O)NCCOc3ccc(OC)cc3)cn12	3	0	-14	7	5
Oc1ccc(/C=N/NC(=S)Nc2cccnc2)c(O)c1O	-9	-2	37*	-4	-13
N#C/C(=C(/O)COC(=O)c1ccccc1O)c1nc2ccccc2s1	6	1	26	7	-10
Cc1ccc(-c2ccc(/C=N/N=C3/NC(=O)C(CC(=O)O)S3)o2)c([N+](=O)[O-])c1 (stereo unspecified)	-4	/	36*	-8	6
Cn1c(=O)cc(OCCCC(=O)NCc2ccccn2)c2ccccc21	-1	/	4	6	6
Cc1c(C(=O)Nc2nc3ccccc3[nH]2)oc2ccccc12	8	2	33*	-4	-3
ClCCN(CCCl)c1ccc(C=NNc2ncccn2)cc1	1	1	57*	6	3
CCOC(=O)COc1ccccc1/C=N\NC(=O)c1cc2c(ccc3ccccc32)o1	8	0	31*	-9	20
CCC(=O)N1[C@@H]2c3cccc(=O)n3C[C@H]1[C@H](CO)[C@H]2C(=O)NC1CCC1	/	1	/	/	/
CC(C)=CCn1c2ccc(NC(=O)Nc3cccnc3)cc2c(=O)n1C	141*	-1	1	-11	-1
CCC(C)NC(=O)c1cn(CC)c2cc(N3CCN(C(=O)c4ccco4)CC3)c(F)cc2c1=O (stereo unspecified)	54*	6	26	-2	15
CN(C)c1ccc(CNC(=O)C2(C)Cc3c(-c4ccccc4)ccnc3O2)cc1 (stereo unspecified)	-3	-1	-7	8	21
CCN(/N=C/c1ccc(Cl)cc1)c1cc(=O)n(C)c(=O)[nH]1	0	0	51*	-5	-5
CN1C(=O)c2cc(NC(=O)C3CCCCC3)ccc2OC[C@@H]2O[C@H](CC(=O)NCC3CCCCC3)CC[C@@H]21	/	0	/	/	/

Screening results as filed in PubChem BioAssay.
